Among the data in PubChem BioAssay (EPA / NIEHS) are outcome and AC50 values, retold here.

The nature of assay [1]: TOX21_p53_BLA_p2_viability: Viability Assessment in the Tox21 HCT-116 p53 Agonism Beta-lactamase Assay, Phase 2 (AID 2283591).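 Also: compound exposure lasted 16 h at 37 °C; actives lower the ATP signal meaning cytotoxicity.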 In a few lines:
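HCT-116 p53-bla cells (4000/well) rested 5 h at 37C, then received compounds in DMSO (217-fold dilution) for 16 h at 37C, 5% CO2. After the CCF4 read, CellTiter-Glo was added; ATP luminescence was read after 30 min at room temperature.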

In assay [2] the target is Cellular tumor antigen p53 (Homo sapiens) (UniProt P04637). Description: TOX21_p53_BLA_p2_ratio: Tox21 HCT-116 p53 Agonism Beta-lactamase Assay, Ratio, Phase 2 (AID 2283592). The method in brief:
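HCT116 cells carrying a p53-responsive beta-lactamase reporter were plated, incubated 5 h at 37C, then dosed with compounds in DMSO (217-fold dilution) for 16 h. CCF4-AM substrate was added for 2 h at room temperature; the 460/530 nm emission ratio gave gain-of-signal activity relative to DMSO.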

A short description of assay [3]: TOX21_p53_BLA_p3_viability: Viability Assessment in the Tox21 HCT-116 p53 Agonism Beta-lactamase Assay, Phase 3 (AID 2283593).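 Also: cells exposed to compound for 16 h before reading.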 In a few lines:
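HCT-116 cells (4000/well) rested 5 h at 37C, then got DMSO compounds by pin tool (217-fold dilution) for 16 h at 37C, 5% CO2. After the bla read, CellTiter-Glo was added and luminescence read at 30 min, room temperature.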

Assay [4] concerns the target Cellular tumor antigen p53 (Homo sapiens) (UniProt P04637). Description: TOX21_p53_BLA_p3_ratio: Tox21 HCT-116 p53 Agonism Beta-lactamase Assay, Ratio, Phase 3 (AID 2283596). The method in brief: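 HCT116 p53-bla cells (4000/well) given compound in DMSO (217-fold dilution) after 5 h, incubated 16 h at 37C. CCF4-AM substrate 2 h at room temperature; 460/530 nm emission ratio, gain fitted against DMSO.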

Assay [5] can be described thus: TOX21_p53_BLA_p5_viability: Viability Assessment in the Tox21 HCT-116 p53 Agonism Beta-lactamase Assay, Phase 5 (AID 2283600). The method in brief:
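Cells were plated at 4000/well, rested 5 h at 37C, then given compounds in DMSO (217-fold dilution) for 16 h at 37C, 5% CO2. Following the CCF4-AM beta-lactamase read, CellTiter-Glo was added and luminescence was read after 30 min at room temperature.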

Assay [6] concerns the target Cellular tumor antigen p53 (Homo sapiens) (UniProt P04637). Description: TOX21_p53_BLA_p4_ratio: Tox21 HCT-116 p53 Agonism Beta-lactamase Assay, Ratio, Phase 4 (AID 2283601). In a few lines:
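HCT116 cells carrying an inducible beta-lactamase reporter were plated at 4000 cells/well, rested 5 h, then exposed to compounds in DMSO (217-fold dilution) for 16 h at 37C. CCF4-AM substrate was loaded 2 h at room temperature; 460/530 nm emission ratio scored gain-of-signal versus DMSO.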

The nature of assay [7]: TOX21_p53_BLA_p4_viability: Viability Assessment in the Tox21 HCT-116 p53 Agonism Beta-lactamase Assay, Phase 4 (AID 2283597).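 Also: hits lower the luminescence signal meaning cytotoxicity.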 The method in brief:
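HCT116 p53-bla cells (4000/well) rested 5 h at 37C, then received compounds in DMSO (217-fold dilution) for 16 h at 37C, 5% CO2. CellTiter-Glo was added after the CCF4-AM read, and luminescence was read after 30 min at room temperature.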

Assay [8] has as its target PGR (gene 5241) (UniProt P06401). Put plainly: TOX21_PR_BLA_Followup_Antagonist_ratio: Tox21 HEK293 Progesterone Receptor (PR) Antagonism Beta-lactamase Follow-Up Assay, Ratio (AID 2283934). The method in brief: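 PR-UAS-bla HEK293T cells in medium with 2% charcoal-stripped FBS were treated with compounds plus 1 nM (final) promegestone (R5020) for 16 hr at 37C. LiveBLAzer B/G FRET substrate was then added for 2 h at room temperature; signal is cleaved/uncleaved substrate ratio versus DMSO.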

Assay [9] concerns the target Cellular tumor antigen p53 (Homo sapiens) (UniProt P04637). Put plainly: TOX21_p53_BLA_p5_ratio: Tox21 HCT-116 p53 Agonism Beta-lactamase Assay, Ratio, Phase 5 (AID 2283599). The method in brief:
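HCT-116 cells carrying a p53-inducible beta-lactamase reporter were seeded at 4000 cells/well and dosed after 5 h with compound in DMSO (217-fold dilution). After 16 h at 37C, CCF4-AM substrate was added for 2 h, and the 460/530 nm emission ratio was scored as gain-of-signal versus DMSO.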

Inconclusive results are not listed. The source made the active and inactive calls. The calls were made as follows: active = hit-call score of the fitted dose curve at least 0.9, where 1 is the maximum; inconclusive = response in the unintended direction; inactive = score below 0.9.

Chain of Cellular tumor antigen p53 (Homo sapiens) (P04637 whole entry, looked up): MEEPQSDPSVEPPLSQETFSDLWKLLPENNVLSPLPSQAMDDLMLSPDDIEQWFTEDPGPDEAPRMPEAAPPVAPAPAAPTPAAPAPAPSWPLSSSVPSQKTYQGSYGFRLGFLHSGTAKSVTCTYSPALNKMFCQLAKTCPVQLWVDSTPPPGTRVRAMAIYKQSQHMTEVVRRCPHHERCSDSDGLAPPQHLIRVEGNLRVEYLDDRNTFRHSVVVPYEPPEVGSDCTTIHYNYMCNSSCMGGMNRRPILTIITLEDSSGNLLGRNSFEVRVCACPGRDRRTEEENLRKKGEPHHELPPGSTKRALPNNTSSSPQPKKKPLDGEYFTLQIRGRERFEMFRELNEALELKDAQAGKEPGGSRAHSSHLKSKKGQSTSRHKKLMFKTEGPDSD
Chain of PGR (gene 5241) (P06401 whole entry, looked up): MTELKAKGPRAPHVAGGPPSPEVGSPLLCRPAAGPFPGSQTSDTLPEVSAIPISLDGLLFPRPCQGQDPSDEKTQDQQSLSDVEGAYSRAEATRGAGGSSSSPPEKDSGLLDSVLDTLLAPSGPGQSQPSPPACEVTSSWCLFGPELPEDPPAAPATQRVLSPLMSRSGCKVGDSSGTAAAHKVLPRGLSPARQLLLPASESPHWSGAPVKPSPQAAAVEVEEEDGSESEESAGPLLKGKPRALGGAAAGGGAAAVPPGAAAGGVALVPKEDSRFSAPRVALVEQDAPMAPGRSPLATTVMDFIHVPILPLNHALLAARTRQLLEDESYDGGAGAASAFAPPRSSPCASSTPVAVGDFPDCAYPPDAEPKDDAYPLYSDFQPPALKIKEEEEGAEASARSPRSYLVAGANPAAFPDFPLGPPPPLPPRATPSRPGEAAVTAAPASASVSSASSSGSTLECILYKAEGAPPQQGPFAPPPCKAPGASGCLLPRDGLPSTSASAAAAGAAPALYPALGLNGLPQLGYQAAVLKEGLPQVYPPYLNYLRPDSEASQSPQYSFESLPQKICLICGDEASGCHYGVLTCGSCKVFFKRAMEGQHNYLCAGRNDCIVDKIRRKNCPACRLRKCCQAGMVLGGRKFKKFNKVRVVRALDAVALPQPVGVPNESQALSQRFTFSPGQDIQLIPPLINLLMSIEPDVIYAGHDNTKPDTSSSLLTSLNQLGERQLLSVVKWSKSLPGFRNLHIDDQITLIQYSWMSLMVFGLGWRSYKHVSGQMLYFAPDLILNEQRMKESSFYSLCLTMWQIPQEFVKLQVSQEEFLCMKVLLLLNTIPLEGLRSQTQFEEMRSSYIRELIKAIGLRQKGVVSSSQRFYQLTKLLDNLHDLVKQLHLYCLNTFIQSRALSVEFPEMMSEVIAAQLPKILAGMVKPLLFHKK

For `COc1ccc(C(=O)N2CCN(CC(=O)N3CCOCC3)CC2)cc1`, the call in assay [1], in [2], in assay [3], in assay [4], in [5] and in [6] was inactive.

As for `Nc1cc(S(=O)(=O)O)ccc1S(=O)(=O)O`, the molecule was called inactive in assay [1], in [2], in assay [3] and in [7].

`C[C@H](/C=C/[C@H](C)C(C)(C)O)[C@H]1CC[C@H]2/C(=C/C=C3C[C@@H](O)C[C@H](O)C3)CCC[C@]12C`: the outcome in [1], in assay [2], in [4] and in assay [5] was inactive. In addition, the AC50 (usually the midpoint of the concentration-response curve, whichever way the signal moves) in assay [3] was 30 µM (active).

Take `CC1(C)C2CC[C@]3(C)[C@H](C(=O)C=C4[C@@H]5C[C@@](C)(C(=O)O)CC[C@]5(C)CC[C@]43C)[C@@]2(C)CC[C@@H]1O[C@H]1O[C@H](C(=O)O)[C@@H](O)[C@H](O)[C@H]1O[C@@H]1O[C@H](C(=O)O)[C@@H](O)[C@H](O)[C@H]1O` (stereo partly specified): the molecule was classed as inactive in [1], in assay [2], in [3] and in assay [7].

Take `C[N+](C)(CCCCCC[N+](C)(C)C1c2ccccc2-c2ccccc21)C1c2ccccc2-c2ccccc21`: the outcome in [1], in [2], in assay [3] and in [7] was inactive.

On to `CC(=O)O[C@H]1C[C@@H]2CC[C@@H]3[C@H](CC[C@@]4(C)[C@H]3C[C@H]([N+]3(C)CCCCC3)[C@@H]4OC(C)=O)[C@@]2(C)C[C@@H]1N1CCCCC1`, for which the molecule was classed as inactive in [1], in assay [2], in [3], in assay [4], in assay [5] and in [6].

As for `CC(=O)OCC(=O)[C@@]1(O)CCC2C3CCC4=CC(=O)CC[C@]4(C)C3C(O)C[C@@]21C` (stereo partly specified), the outcome in assay [1], in [2], in assay [3], in assay [4], in assay [5] and in assay [6] was inactive. In [8], the outcome was inactive.

Turning to `Cc1ccc([N+](=O)[O-])c(N)c1`, the call in assay [1], in [2], in [3], in [4] and in assay [6] was inactive.

As to `O=C1CCC(=O)O1`, the result in assay [1], in assay [2], in [3], in assay [7] and in assay [9] was inactive.

As for `CC(=O)CC(C)=O`, the result in assay [1], in [2], in assay [3], in assay [4] and in assay [5] was inactive.
